# Bioassay records deposited in PubChem by Broad Institute.
# Most compounds without a hit are left out; they make up all but 2.2% or so of the library.
# PAX8 inh HTS = lowers PAX8-driven luciferase in RMG-I cells; 1.2% of 360,000 active; AID 652154; inhibition, % at 12.6 µM; RMG-I TPO-luciferase reporter, SteadyGlo, 24 h;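 active means mean replicate inhibition at least 60% with every replicate also reaching 60%; inconclusive means only one of the two criteria is met; inactive means mean below 60% and not all replicates reaching 60%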;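 further: luciferase light reporting Pax8 driven TPO promoter activity; plate controls were median of neutral control wells for no effect and mitoxantrone controls for full effect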
# EWS-Fli inh = inhibitors of EWS/Fli oncoprotein transcriptional activity; inhibition, % at 12.6 µM; A673 NR0B1-luciferase reporter, viability-normalised; 0.67% of 350,000 active;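 active means mean inhibition of at least 50% after viability correction, with every replicate also passing that limit; inconclusive means mean reaches 50% but only one of two replicates passes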;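 further: firefly luciferase signal divided by Alamar Blue viability fluorescence both relative to DMSO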
# LMP1 NFkB inh = reduces LMP1-driven NF-kappaB luciferase signal. LMP1-induced NF-kappaB luciferase reporter cells, luminescence. 0.69% of 350,000 active. inhibition, % at 12.5 µM; in the data active means inhibition above about 41%; inconclusive means no clear call, values can overlap the other calls;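 further: 0% = neutral control wells and 100% = reference inhibitor control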
# LGR2 inh = inhibitors of bursicon-induced Drosophila LGR2 receptor cAMP signaling; inhibition, % at 9.99 µM; 0.35% of 380,000 active; HEK293 LGR2, CRE-luciferase, bursicon-stimulated, 4 h; AID 720647;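 active means drop in luminescence signal, shown as inhibition above about 50% in the replicate tests, limit read from the data, passing the limit was not always enough; inconclusive means probably only some replicates passing the limit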;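 further: agonist challenge used bursicon conditioned medium at about half maximal strength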
# MITF TRPM1 inh = inhibitors of MITF-driven TRPM1 promoter in melanoma cells; SK-MEL-5 TRPM1 promoter luciferase, 24 h; inhibition, % at 12.5 µM; 0.83% of 330,000 active;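 active means mean inhibition across replicates of 60% or more, whatever share of single replicates reaches that level; inconclusive means some that reach 60%, reason not given; inactive means mean inhibition across replicates below 60%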
# Shn3 3UTR inh = Schnurri-3 reporter inhibition in Clone20 osteoblasts; Clone20 osteoblast Shn3 3'UTR firefly luciferase, 24 h; AID 588674; inhibition, % at 12.5 µM; 0.52% of 360,000 active;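 active means mean inhibition of at least 75% with every replicate also reaching 75%; inconclusive means mean inhibition at least 75% but some replicate below; inactive means mean inhibition below 75%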;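 further: 0% = median of neutral control wells and 100% = pilot-screen positive control compound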
# Starred values were filed as active, the others as inactive; u = inconclusive; x = no result given.
SMILES,PAX8 inh HTS,EWS-Fli inh,LMP1 NFkB inh,LGR2 inh,MITF TRPM1 inh,Shn3 3UTR inh
C[C@H](CO)N1C[C@H](C)[C@H](CN(C)C(=O)Nc2cccc(F)c2)Oc2cc(/C=C/c3ccccc3)ccc2S1(=O)=O,20,29,x,-2,x,x
Cc1ccc(S(=O)(=O)N2CCCCC2CCNC(=O)C(=O)NCc2ccncc2)cc1 (configuration not stated),76*,3,4,-4,35,14
O=C(C[C@@H]1CC[C@@H](NS(=O)(=O)c2ccccc2)[C@@H](CO)O1)N1CCN(c2ccccc2)CC1,-24,x,x,-6,x,x
CCC(=O)Nc1ccc2c(c1)C(=O)N(C)C[C@H](OC)[C@H](C)CN(Cc1cccnc1)[C@H](C)CO2,x,-5,x,4,x,x
CCOC(=O)SC1=N/C(=C\c2ccc(N(C)C)cc2)C(=O)S1,x,1,5,2,7,5
CCN1CCN(C2=C(NS(=O)(=O)c3ccc(C)cc3)C(=O)c3ccccc3C2=O)CC1,20,x,-16,-1,70*,-39
C[C@H]1CCCCO[C@H](CN(C)CC2CCCCC2)[C@@H](C)CN([C@@H](C)CO)C(=O)c2cc(NC(=O)Nc3ccc(F)cc3)ccc2O1,68*,49,x,13,x,x
CC(C)(C)c1ccc(C(=O)NCCOc2ccccc2)cc1,-7,64*,17,62*,9,23
CCCN(C)C[C@H]1OCCCC[C@H](C)Oc2ccc(NC(=O)c3ccncc3)cc2C(=O)N([C@H](C)CO)C[C@H]1C,-7,0,x,13,x,x
O=C(COC(=O)CNC(=O)C1CCCCC1)Nc1cc(C(F)(F)F)ccc1Cl,11,7,9,x,-5,-10
O=C(CCCN1C(=O)/C(=C\c2ccccc2)SC1=S)Nc1cccc(C(=O)O)c1,15,1,-5,13,7,5
CC[C@@H](C(=O)[C@@H](C)[C@@H](O)[C@H](C)[C@@H]1O[C@@H]([C@@H](CC)C(=O)O)CC[C@@H]1C)[C@H]1O[C@]2(C=C[C@@H](O)[C@]3(CC[C@@](C)([C@H]4CC[C@](O)(CC)[C@H](C)O4)O3)O2)[C@H](C)C[C@@H]1C,109*,12,-4,x,78*,82
CCOc1cc(C=O)cc(N=Nc2cccc([N+](=O)[O-])c2)c1O,17,2,-10,4,16,0
CN(C)CCNC(=O)/C(=C/c1ccc(-c2ccc(Cl)cc2)o1)NC(=O)c1ccccc1,11,x,-1,3,66*,-1
C[C@H]1CN([C@@H](C)CO)S(=O)(=O)c2ccc(C3=CCCC3)cc2O[C@@H]1CN(C)Cc1cccnc1,9,16,x,-11,x,x
Oc1c(N=NC(=S)Nc2ccccc2F)c2ccccc2n1Cc1ccc(F)cc1,20,4,51*,18,-3,34
C[C@@H]1CN([C@H](C)CO)C(=O)c2cc(NC(=O)Cc3ccccc3)ccc2O[C@@H](C)CCCCO[C@H]1CN(C)S(=O)(=O)c1ccc(Cl)cc1,30,3,x,-18,x,x
CO[C@@H]1CN(C)C(=O)c2ccc(NC(=O)c3ccccc3)cc2OC[C@@H](C)N(C(=O)CN(C)C)C[C@H]1C,x,5,x,-2,x,x
NC(=O)C1=CC2C3C=CC2(O)C(=O)OC3O1 (configuration not stated),-83,-1,-38,10,71*,-16
CO[C@@H]1CN(C)C(=O)c2cc(NC(C)=O)ccc2OC[C@H](C)N(CCC(F)(F)F)C[C@@H]1C,9,4,x,17,x,x
C[C@@H]1CCCCO[C@@H](CN(C)CC2CCCCC2)[C@@H](C)CN([C@@H](C)CO)C(=O)c2cc(NC(=O)NC3CCCCC3)ccc2O1,8,-6,x,3,x,x
C[C@@H]1CN([C@H](C)CO)C(=O)CCCn2cc(nn2)CO[C@@H]1CN(C)Cc1ccc(C(F)(F)F)cc1,-4,-3,x,9,x,x
Cc1nc2c(nc1C)C(=O)c1ccccc1C2=O,6,21,3,39,105*,24
C[C@@H]1CCCCO[C@H](CN(C)CC2CC2)[C@@H](C)CN([C@H](C)CO)C(=O)c2cc(NC(=O)Nc3cccc4ccccc34)ccc2O1,-4,-2,x,-15,x,x
N#CC1c2ccccc2C=CN1C(=O)N(c1ccccc1)c1ccccc1 (configuration not stated),78*,13,8,x,24,-10
SMILES,PAX8 inh HTS,EWS-Fli inh,LMP1 NFkB inh,LGR2 inh,MITF TRPM1 inh,Shn3 3UTR inh
CC(=O)N1CC2(C1)[C@H](c1ccccc1)[C@H](CO)N2S(=O)(=O)c1ccccc1,1,-3,x,-16,x,x
COc1ccc2c3c([nH]c2c1)[C@@H](CO)N(S(C)(=O)=O)CC31CCN(C(=O)CN(C)C)CC1,x,-10,x,-14,x,x
COCCCNCC1C(Oc2ccc(Cl)cc2)C(=O)N1c1ccccc1C (configuration not stated),x,x,76*,-6,1,12
O=C(Cn1nc(CNc2ccc(Cl)cc2)[n+]2c1CCCCC2)c1ccc(Br)cc1,1,-9,4,-2,10,-3
C[C@H]1CCCCO[C@@H](CN(C)S(=O)(=O)c2cccs2)[C@@H](C)CN([C@@H](C)CO)C(=O)c2cc(NC(=O)Nc3ccc(C(F)(F)F)cc3)ccc2O1,59,2,x,17,x,x
C[C@H]1CCCCO[C@H](CN(C)Cc2ccc(Cl)c(Cl)c2)[C@@H](C)CN([C@@H](C)CO)C(=O)c2cc(NC(=O)Nc3ccccc3)ccc2O1,85*,14,x,4,x,x
CCOc1ccc(/C=C2/SC(=S)N(CCC(=O)Nc3ccc(C(=O)O)cc3)C2=O)cc1,x,-73,-8,1,-51,-15
O=C(C[C@@H]1CC[C@H]2[C@@H](COC[C@H](O)CN2S(=O)(=O)c2ccccc2)O1)Nc1ccc(-c2ccccc2)cc1,33,1,x,13,x,x
COc1cccc(-c2cnc3c(c2)C(=O)N([C@@H](C)CO)C[C@H](C)[C@H](CN(C)Cc2ccc(F)cc2)O3)c1,x,9,x,-3,x,x
CC(=O)c1ccc(NC(=O)C(C)OC(=O)/C=C/c2ccco2)cc1 (configuration not stated),-9,-10,-3,x,8,88*
C[C@@H]1CN([C@H](C)CO)S(=O)(=O)c2ccc(C#Cc3cccc(F)c3)cc2O[C@H]1CN(C)C(=O)NC1CCCCC1,68*,13,x,15,x,x
COc1ccc(C(=O)Nc2nnc(SCC(=O)NC3CC3)s2)cc1,-31,20,45*,u,-5,-2
Cc1nn(-c2ccccc2)c(Cl)c1CN(C(=O)CCl)c1cccc2ccccc12,111*,38,-4,35,25,50
CCOC(=O)C1(Cc2cccc(OC)c2)CCN(C/C=C/c2ccc(OC)cc2)CC1,-1,18,9,22,10,88*
C[C@@H]1CN([C@@H](C)CO)C(=O)c2cc(NS(=O)(=O)c3ccccc3)ccc2O[C@@H](C)CCCCO[C@@H]1CN(C)Cc1ccc(C(F)(F)F)cc1,106*,-9,x,23,x,x
COc1cccc(C#Cc2c(C=O)n(C)c3ccccc23)c1,85*,-17,18,-17,8,7
CC(C)[n+]1ccn(C2=C([O-])c3ccccc3C(=O)/C2=N\S(=O)(=O)c2ccccc2)c1,30,19,4,x,55,-9
C[C@@H]1CN([C@@H](C)CO)C(=O)c2cccc(NS(=O)(=O)c3ccc(F)cc3)c2O[C@@H]1CN(C)Cc1ccc(Oc2ccccc2)cc1,-12,5,x,12,x,x
Clc1ccccc1OCc1nc(-c2ccccn2)no1,-111,x,-6,x,-23,-23
CC(C)(C)C(=O)N1CCN(c2ccc(NC(=O)c3ccc([N+](=O)[O-])o3)cc2)CC1,101*,54*,-29,5,81*,93*
O=C(C[C@H]1CC[C@H]2[C@@H](COC[C@@H](O)CN2Cc2ccc3c(c2)OCO3)O1)Nc1ccc(-c2ccccc2)cc1,87*,17,x,16,x,x
